Test results published in PubChem BioAssay.
For some assays here: Results with a measured potency or affinity are listed apart. Calls of active or inactive are those of the source. Unless noted, how the calls were made is not given here.

How the values were obtained:
[1] = antimalarial activity against Dd2 strain (AID 2302;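 active means growth inhibition above 50% at the single 2 µM test dose, taken to imply half-maximal potency below 2 µM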;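 further: 0% = DMSO untreated growth and 100% = chloroquine plus artemisinin killed control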); settings: P. falciparum Dd2 in RBCs, LDH growth readout, 72 h; at 2 µM; hits give high values
[2] = human hepatoma cell viability loss – ATP luminescence, cytotoxicity control for P. falciparum antimalarial project, primary screen (AID 2303;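 active means inhibition above 50%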;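 further: 0% = DMSO wells and 100% = digitonin-killed cells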); settings: HepG2 viability, 24-48 h, at 10 µM, hits give high values
[3] = target: L-lactate dehydrogenase (Plasmodium falciparum (isolate CDC / Honduras)) (UniProt Q27743); test: PfLDH activity inhibition – cell lysate, 3D7 strain, counter-screen for P. falciparum growth inhibition project (AID 2304);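 further: 0% = vehicle and 100% = reference inhibitor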; settings: P. falciparum 3D7 crude extract, LDH APAD/NBT absorbance; at 2 µM; hits give high values
[4] = inhibition of 3D7 malaria parasite growth – strain 3D7 (AID 2306);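 further: 0% = DMSO wells and 100% = chloroquine plus artemisinin control wells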; settings: P. falciparum 3D7 erythrocytic growth, LDH absorbance, 72 h; at 2 µM; hits give high values
[5] = target: Calcium-dependent protein kinase 1 (Plasmodium falciparum (isolate 3D7)) (UniProt P62344); test: PfCDPK1 kinase inhibitors, biochemical, TCAMS library (AID 1159585; cut-off not given, nearly all actives have IC50 up to about 0.98 µM;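 further: inhibitors leave more ATP so luminescence rises with inhibition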); settings: recombinant PfCDPK1, Kinase-Glo ATP depletion luminescence
[6] = target: Plasmodium falciparum protein kinase 6 (PK6, PF3D7_1337100) (UniProt Q8IDW1); test: PfPK6 kinase inhibitors, biochemical, TCAMS library (AID 1159586); settings: recombinant PfPK6, Kinase-Glo ATP depletion luminescence
[7] = target: Protein kinase 7 (PK7), Plasmodium falciparum 3D7 (PF3D7_0213400) (UniProt Q7YTF7); test: inhibition of Plasmodium PK7 catalytic activity – biochemical, TCAMS antimalarial set, Kinase-Glo luminescence (AID 1159587); settings: recombinant PfPK7, Kinase-Glo ATP depletion luminescence
[8] = target: Calcium-dependent protein kinase 4 (Plasmodium falciparum (isolate 3D7)) (UniProt Q8IBS5); test: PfCDPK4 kinase inhibitors, biochemical, TCAMS library (AID 1159588; cut-off not given, nearly all actives have IC50 up to about 0.91 µM); settings: recombinant PfCDPK4, Kinase-Glo ATP depletion luminescence
Chain of Calcium-dependent protein kinase 4 (Plasmodium falciparum (isolate 3D7)) (Q8IBS5 whole entry, looked up): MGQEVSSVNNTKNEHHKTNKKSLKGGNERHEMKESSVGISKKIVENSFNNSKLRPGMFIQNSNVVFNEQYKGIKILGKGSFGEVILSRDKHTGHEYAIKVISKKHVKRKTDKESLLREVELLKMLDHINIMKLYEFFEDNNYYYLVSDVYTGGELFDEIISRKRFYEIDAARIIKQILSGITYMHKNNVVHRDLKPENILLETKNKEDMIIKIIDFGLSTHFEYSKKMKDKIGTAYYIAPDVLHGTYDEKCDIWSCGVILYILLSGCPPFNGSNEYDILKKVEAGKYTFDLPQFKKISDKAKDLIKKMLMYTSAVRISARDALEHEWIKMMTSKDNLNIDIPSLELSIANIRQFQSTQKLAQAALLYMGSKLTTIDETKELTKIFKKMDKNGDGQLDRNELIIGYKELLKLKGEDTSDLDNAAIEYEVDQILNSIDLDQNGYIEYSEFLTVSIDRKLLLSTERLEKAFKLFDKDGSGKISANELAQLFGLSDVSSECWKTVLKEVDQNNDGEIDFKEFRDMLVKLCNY

Chain of Calcium-dependent protein kinase 1 (Plasmodium falciparum (isolate 3D7)) (P62344 whole entry, looked up): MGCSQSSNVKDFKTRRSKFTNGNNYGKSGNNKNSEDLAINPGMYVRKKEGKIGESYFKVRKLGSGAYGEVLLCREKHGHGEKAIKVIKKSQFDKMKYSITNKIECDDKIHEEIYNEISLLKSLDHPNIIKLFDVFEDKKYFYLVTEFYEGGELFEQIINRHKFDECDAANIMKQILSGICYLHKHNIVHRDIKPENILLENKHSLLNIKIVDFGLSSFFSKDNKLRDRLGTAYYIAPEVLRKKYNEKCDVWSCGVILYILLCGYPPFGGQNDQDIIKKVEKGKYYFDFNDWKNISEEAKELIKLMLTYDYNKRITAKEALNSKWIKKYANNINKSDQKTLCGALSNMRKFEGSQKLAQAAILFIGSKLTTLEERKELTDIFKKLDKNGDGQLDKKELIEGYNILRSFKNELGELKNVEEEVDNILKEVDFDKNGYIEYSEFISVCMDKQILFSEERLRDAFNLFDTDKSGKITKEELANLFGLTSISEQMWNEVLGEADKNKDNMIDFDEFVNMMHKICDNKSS
Chain of Protein kinase 7 (PK7), Plasmodium falciparum 3D7 (PF3D7_0213400) (Q7YTF7 1-343): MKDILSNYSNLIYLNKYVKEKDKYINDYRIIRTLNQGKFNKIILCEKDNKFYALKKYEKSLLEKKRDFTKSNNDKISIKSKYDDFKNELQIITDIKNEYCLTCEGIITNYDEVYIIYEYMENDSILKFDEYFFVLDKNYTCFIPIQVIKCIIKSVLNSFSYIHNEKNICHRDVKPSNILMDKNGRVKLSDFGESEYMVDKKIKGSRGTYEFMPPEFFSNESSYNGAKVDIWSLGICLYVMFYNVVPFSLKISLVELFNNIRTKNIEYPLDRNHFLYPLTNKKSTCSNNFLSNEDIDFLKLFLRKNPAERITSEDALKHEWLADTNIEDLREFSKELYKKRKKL
Chain of Plasmodium falciparum protein kinase 6 (PK6, PF3D7_1337100) (Q8IDW1 1-305): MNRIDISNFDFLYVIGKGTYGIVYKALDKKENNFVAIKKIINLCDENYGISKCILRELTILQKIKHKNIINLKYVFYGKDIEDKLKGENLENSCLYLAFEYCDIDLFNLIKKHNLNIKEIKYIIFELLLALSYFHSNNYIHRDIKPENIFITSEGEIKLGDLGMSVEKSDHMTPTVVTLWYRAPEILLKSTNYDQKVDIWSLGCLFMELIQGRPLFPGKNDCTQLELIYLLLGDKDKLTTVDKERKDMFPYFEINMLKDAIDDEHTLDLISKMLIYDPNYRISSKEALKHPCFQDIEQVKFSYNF
Chain of L-lactate dehydrogenase (Plasmodium falciparum (isolate CDC / Honduras)) (Q27743 whole entry, looked up): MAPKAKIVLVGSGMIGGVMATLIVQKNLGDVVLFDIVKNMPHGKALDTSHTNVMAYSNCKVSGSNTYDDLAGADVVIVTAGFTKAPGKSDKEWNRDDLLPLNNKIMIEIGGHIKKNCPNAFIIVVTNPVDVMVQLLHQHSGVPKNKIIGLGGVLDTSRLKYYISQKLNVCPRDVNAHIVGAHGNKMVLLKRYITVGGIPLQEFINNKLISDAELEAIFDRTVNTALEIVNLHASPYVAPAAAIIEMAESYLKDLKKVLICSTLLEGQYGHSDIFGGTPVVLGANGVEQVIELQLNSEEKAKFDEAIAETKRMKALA

CCC1CCc2cc(N)cc(-c3nc4c(c(C)nn4CC)c(=O)[nH]3)c2O1 (stereo unspecified)
inactive: growth inhibition [1] 42% | inhibition [2] -3% | inhibition [3] -4% | outcome [5] | outcome [6] | outcome [7] | outcome [8]
active: growth inhibition [4] 86%

CCOc1ccc(C(C)NC(=O)Cc2ccccc2F)cc1OCC (stereo unspecified)
inactive: growth inhibition [1] 44% | inhibition [2] 15% | inhibition [3] 6% | outcome [5] | outcome [6] | outcome [7] | outcome [8]
active: growth inhibition [4] 96%

Cc1csc(-c2nc(NCCc3c(C)noc3C)ncc2-c2ccsc2)n1
inactive: inhibition [2] 6% | inhibition [3] -4% | outcome [5] | outcome [6] | outcome [7] | outcome [8]
active: growth inhibition [1] 82% | growth inhibition [4] 90%

O=C(NC1CCCC1)c1ccc(N2CCC(NCc3cccc(C(F)(F)F)c3)CC2)cc1
inactive: inhibition [2] 11% | inhibition [3] 1% | outcome [5] | outcome [6] | outcome [7] | outcome [8]
active: growth inhibition [1] 75% | growth inhibition [4] 87%

NC(N)=NN=CC(=O)Nc1cc([N+](=O)[O-])cc([N+](=O)[O-])c1
inactive: growth inhibition [1] -2% | inhibition [2] -5% | inhibition [3] -4% | outcome [5] | outcome [6] | outcome [7] | outcome [8]
active: growth inhibition [4] 100%

O=C(Cc1ccc(NC(=O)c2ccc(O)c(-c3cccc([N+](=O)[O-])c3)c2)cc1)NCCN1CCCCC1
active: growth inhibition [4] 89%
inactive: growth inhibition [1] 3% | inhibition [2] 4% | inhibition [3] 4% | outcome [5] | outcome [6] | outcome [7] | outcome [8]

COc1cc(F)c2nccc([C@@H](O)CN3CCC(NCc4cc5c(cc4F)OCCO5)CC3)c2c1
inactive: growth inhibition [1] 45% | inhibition [2] 23% | inhibition [3] -1% | outcome [5] | outcome [6] | outcome [7] | outcome [8]
active: growth inhibition [4] 99%

COc1cc(CCOc2c(C)nc(N)nc2N)cc(OC)c1OC
inactive: growth inhibition [1] -3% | inhibition [3] 4% | outcome [5] | outcome [6] | outcome [7] | outcome [8]
active: inhibition [2] 59% | growth inhibition [4] 93%

COc1ccc(C2C(C(=O)Nc3ccc(C)c(F)c3)c3cc(OC)c(OC)cc3C(=O)N2C)cc1 (stereo unspecified)
inactive: growth inhibition [1] 26% | inhibition [2] 6% | inhibition [3] -2% | outcome [5] | outcome [6] | outcome [7] | outcome [8]
active: growth inhibition [4] 81%

COc1ccc2nccc(NN=Cc3cccc(Cl)c3)c2c1
inactive: inhibition [2] 1% | inhibition [3] 3% | outcome [5] | outcome [6] | outcome [7] | outcome [8]
active: growth inhibition [1] 99% | growth inhibition [4] 100%

CS(=O)(=O)c1ccc(-c2cc(C(F)(F)F)nc(N[C@@H]3CCCC[C@H]3OCc3ccccc3)n2)cc1
active: growth inhibition [1] 99% | growth inhibition [4] 100%
inactive: inhibition [2] 8% | inhibition [3] 5% | outcome [5] | outcome [6] | outcome [7] | outcome [8]

COc1ccc(C2(CNCC(O)c3cccc([N+](=O)[O-])c3)CCCC2)cc1OC (stereo unspecified)
inactive: inhibition [2] 10% | inhibition [3] 5% | outcome [5] | outcome [6] | outcome [7] | outcome [8]
active: growth inhibition [1] 85% | growth inhibition [4] 93%

O=[N+]([O-])c1ccc(NC(=NC2CCCc3ccccc32)Nc2ccccc2Br)c(O)c1 (stereo unspecified)
active: growth inhibition [1] 89% | growth inhibition [4] 98%
inactive: inhibition [2] -4% | inhibition [3] -3% | outcome [5] | outcome [6] | outcome [7] | outcome [8]

CCC[C@@H]([C@@H](CC(C)C)C(=O)N[C@@H](CCCCNC(=O)c1cccc(OC)c1)C(=O)Nc1nccs1)N(O)C=O
inactive: inhibition [2] 5% | inhibition [3] -4% | outcome [5] | outcome [6] | outcome [7] | outcome [8]
active: growth inhibition [1] 99% | growth inhibition [4] 100%

CC1(C)C(=O)Nc2ccccc2N1C(=O)CN1CCN(c2ccccc2O)CC1
active: growth inhibition [1] 72% | growth inhibition [4] 92%
inactive: inhibition [2] 7% | inhibition [3] 0% | outcome [5] | outcome [6] | outcome [7] | outcome [8]

Cc1cccc2[nH]c(-c3ccc(-c4ccc(CN5CCCC(O)C5)cc4)cc3)nc12 (stereo unspecified)
active: growth inhibition [1] 54% | growth inhibition [4] 100%
inactive: inhibition [2] 41% | inhibition [3] 6% | outcome [5] | outcome [6] | outcome [7] | outcome [8]

CCOc1ccc(C(=O)Nc2cc(Br)c3c(c2)CNCC3)cc1C#N
active: growth inhibition [4] 97%
inactive: growth inhibition [1] 32% | inhibition [2] 17% | inhibition [3] -6% | outcome [5] | outcome [6] | outcome [7] | outcome [8]

O=C(NCCN1CCCC1)N1CCCN(c2ncnc3cc(-c4ccc(Cl)cc4)sc23)CC1
active: growth inhibition [4] 96%
inactive: growth inhibition [1] 32% | inhibition [2] 13% | inhibition [3] 6% | outcome [5] | outcome [6] | outcome [7] | outcome [8]

CN1CCC(Oc2cc(NC(=O)Nc3ccc(-c4ccncc4)c(Cl)c3)ccc2Cl)CC1
inactive: inhibition [2] 23% | inhibition [3] -5% | outcome [5] | outcome [6] | outcome [7] | outcome [8]
active: growth inhibition [1] 100% | growth inhibition [4] 99%

COc1ccc(C2CC(c3cccs3)=NN2C(=O)c2ccccc2)cc1OC (stereo unspecified)
active: growth inhibition [1] 83% | growth inhibition [4] 99%
inactive: inhibition [2] 5% | inhibition [3] 5% | outcome [5] | outcome [6] | outcome [7] | outcome [8]

CCCCc1ccc(NC(=O)Nc2ccc3c(c2)CCNCC3)cc1
active: growth inhibition [4] 95%
inactive: growth inhibition [1] 43% | inhibition [2] 16% | inhibition [3] 0% | outcome [5] | outcome [6] | outcome [7] | outcome [8]

O=C(Nc1ccc(C(F)(F)F)cc1)c1ccc(S(=O)(=O)NC2CCCN(CC3CCCCC3)C2)cc1 (stereo unspecified)
inactive: growth inhibition [1] -1% | inhibition [2] 45% | inhibition [3] -5% | outcome [5] | outcome [6] | outcome [7] | outcome [8]
active: growth inhibition [4] 99%

Cc1cccc2[nH]c(-c3ccc(-c4cccc(NC(=O)NCc5cccc(F)c5)c4)s3)nc12
inactive: growth inhibition [1] 8% | inhibition [2] 24% | inhibition [3] -2% | outcome [5] | outcome [6] | outcome [7] | outcome [8]
active: growth inhibition [4] 88%

CN(CCN(C)CC(O)c1ccc(Cl)c(Cl)c1)CC(O)c1ccc(Cl)c(Cl)c1 (stereo unspecified)
inactive: inhibition [2] 22% | inhibition [3] -2% | outcome [5] | outcome [6] | outcome [7] | outcome [8]
active: growth inhibition [1] 73% | growth inhibition [4] 91%

Cn1cncc1-c1ccc2c(-c3ccsc3)cnc(N)c2c1
inactive: inhibition [2] 41% | inhibition [3] -3% | outcome [5] | outcome [6] | outcome [7] | outcome [8]
active: growth inhibition [1] 72% | growth inhibition [4] 97%

COc1ccc(Cl)cc1NC(=O)Nc1ccc2c(c1)CCN(C1CCC1)CC2
inactive: growth inhibition [1] 19% | inhibition [2] 38% | inhibition [3] -2% | outcome [5] | outcome [6] | outcome [7] | outcome [8]
active: growth inhibition [4] 98%

N#Cc1cccc(NC(=O)Nc2cccc(-c3cccc(-c4nc5ccc(F)cc5[nH]4)c3)c2)c1
active: growth inhibition [1] 66% | inhibition [2] 60% | growth inhibition [4] 102%
inactive: inhibition [3] 0% | outcome [5] | outcome [6] | outcome [7] | outcome [8]

CCc1ccc(NC(=O)N(CCCN2CCN(C)CC2)Cc2csc(-c3ccc(CNCc4ccccc4)cc3)n2)cc1
active: growth inhibition [1] 80% | growth inhibition [4] 99%
inactive: inhibition [2] 17% | inhibition [3] -1% | outcome [5] | outcome [6] | outcome [7] | outcome [8]

O=C(Nc1cccc(CN2CCCN(CC3CCCCC3)CC2)c1)c1cc2ccccc2s1
active: growth inhibition [4] 96%
inactive: growth inhibition [1] 15% | inhibition [2] 29% | inhibition [3] 0% | outcome [5] | outcome [6] | outcome [7] | outcome [8]

CCCCNc1c(C(=O)OCC)c(C)nc2c1[nH]c1ccccc12
inactive: inhibition [2] -3% | inhibition [3] 3% | outcome [5] | outcome [6] | outcome [7] | outcome [8]
active: growth inhibition [1] 58% | growth inhibition [4] 100%

CN1CCCc2ccc(NC(=O)C=Cc3ccc(-c4ccc(F)cc4F)o3)cc2C1
inactive: growth inhibition [1] 20% | inhibition [2] 8% | inhibition [3] -5% | outcome [5] | outcome [6] | outcome [7] | outcome [8]
active: growth inhibition [4] 98%

Cn1c(NC(=O)CCCCCNC(=O)c2ccc(O)c(-c3ccc(Cl)c(Cl)c3)c2)nc2ccccc21
active: growth inhibition [1] 55% | growth inhibition [4] 100%
inactive: inhibition [2] -6% | inhibition [3] 7% | outcome [5] | outcome [6] | outcome [7] | outcome [8]

OC(CNCc1ccccc1OCc1ccccc1)c1cccc(I)c1 (stereo unspecified)
active: growth inhibition [1] 100% | growth inhibition [4] 100%
inactive: inhibition [2] 2% | inhibition [3] -1% | outcome [5] | outcome [6] | outcome [7] | outcome [8]

O=C(NCCCN1CCOCC1)c1ccc(-c2cccc(NC(=O)c3ccc(Cl)c(Cl)c3)c2)cc1
active: growth inhibition [1] 68% | growth inhibition [4] 100%
inactive: inhibition [2] 3% | inhibition [3] 3% | outcome [5] | outcome [6] | outcome [7] | outcome [8]

CCN(CC)CCN(Cc1ccc(-c2ccc(C(F)(F)F)cc2)cc1)C(=O)Cn1c(CCc2ccc(F)cc2)nc(=O)c2ccccc21
inactive: inhibition [2] 42% | inhibition [3] -3% | outcome [5] | outcome [6] | outcome [7] | outcome [8]
active: growth inhibition [1] 58% | growth inhibition [4] 97%

Cc1cc(N2CCCN(C)CC2)nc(Nc2ccc(Cl)cc2)n1
active: growth inhibition [4] 96%
inactive: growth inhibition [1] 11% | inhibition [2] 8% | inhibition [3] 1% | outcome [5] | outcome [6] | outcome [7] | outcome [8]

COCCN1CCN(Cc2cccc(-c3ccc(-c4nc5ccccc5[nH]4)cc3)c2)CC1
inactive: inhibition [2] 9% | inhibition [3] 1% | outcome [5] | outcome [6] | outcome [7] | outcome [8]
active: growth inhibition [1] 50% | growth inhibition [4] 100%
